# Compounds with a hit are over-represented: about 2% of the library has one in this group of screens.
# ClpP mod = qHTS Assay for Activators of ClpP | hit rate 1.9% among 340,000 | purified B. subtilis ClpP, FRET peptide cleavage, 20 min | ATP-dependent Clp protease proteolytic subunit (Bacillus subtilis (strain 168)), P80244 | AID 651965, 2013 | Potency, µM (doses to about 57.5 µM); active = well fitted falling curve with a large enough effect; inconclusive = small, poorly fitted or top-dose-only effect; inactive = no such curve, though single readings can be large or run the other way; note: the source files actives as falling curves though it sought activators and does not explain the sign; nearly all actives have a fitted effect of over 65% in size
#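 FRET quenching reversal measured ClpP activation: 10 microg/mL B. subtilis ClpP at pH 8 with the FRET-FV decapeptide, read at 430 nm after 320 nm excitation. The 20-min minus 0-min signal was scaled between DMSO/no-enzyme wells and ADEP (5.8 microM final).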
# IL-2 act = activates IL-2 in a cell-based reporter assay; activation, % (series mostly up to about 46 µM); IL-2 activation reporter assay, cell-based qHTS; stimulated with anti-CD3/CD4/CD28 beads; in transgenic mouse T cells; hit rate 0.065% among 360,000; in the data active = activation above about 50%; inconclusive = mostly about 30% to 49%
#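 Screening format: compound pinned onto unstimulated transgenic mouse T cells, 60 min incubation, then anti-CD3/anti-CD4/anti-CD28 bead stimulation for 18 hours at 37 degrees C, followed by EGFP and DsRed detection.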
# PKM2 activator = increases activity of human pyruvate kinase M2; P14618; hit rate 0.34% among 260,000; purified PKM2, Kinase-Glo ATP luminescence, activation; response scale: 0% is enzyme alone, no compound; AID 1631; Potency, µM (series often up to 57.5 µM), actives largely listed as activators; note: nearly all actives have a fitted effect of over 55% in size
#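 Purified hPK-M2 (>95%) run at intermediate activity with 0.1 mM ADP and 0.5 mM PEP in 50 mM imidazole pH 7.2, KCl, MgCl2; 1 h room temperature. ATP formed read by Kinase-Glo luminescence; normalized to uninhibited and no-enzyme controls.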
# NPSR antag = neuropeptide S receptor (human) antagonism, cAMP; Potency, µM (series often up to 38.3 µM), most hits filed as inhibitors; hit rate 1% among 220,000; Q6W5P4; CHO-NPSR cells, cAMP TR-FRET, antagonist mode; AID 1461; note: nearly all actives have a fitted effect of over 50% in size
# Hits are given with their value; – = inactive; ? = inconclusive; · = no result shown; [ ] = another dose, or the depositor's remark. Unless noted, calls come from the whole dose curve; as a rule, active = well fitted curve in the direction sought with a large enough effect; inconclusive = small, poorly fitted or top-dose-only effect, or another doubt; inactive = no such curve, though single readings can be large; an effect the other way counts as inactive or inconclusive.
SMILES,ClpP mod,IL-2 act,PKM2 activator,NPSR antag
COc1ccc2nc(C)cc(C(=O)O)c2c1,8.9µM,–,–,–
CN1C(=O)Cc2cc(S(=O)(=O)NCc3cccs3)ccc21,·,–,?,–
COc1ccc(NC(=O)c2sc(=S)[nH]c2N)cc1,–,–,–,–
O=C(CN1CCOCC1)Nc1ccccc1C(=O)Nc1ccccc1,·,–,·,·
CN(C)C(CNC(=O)c1ccco1)c1cccs1 (stereo not drawn),11µM,–,·,·
Cc1ccc(S(=O)(=O)CC(=O)c2ccc(C(C)(C)C)cc2)cc1,28.2µM,–,–,–
Cc1cc(C)c(NC(=O)CSc2nccn2Cc2ccco2)c(C)c1,–,·,·,·
Cc1c(OCC(=O)OC(C)(C)C)ccc2c3c(c(=O)oc12)CCC3,28µM,–,–,–
Cn1c(SCC(=O)N2CCCC2)nc2c(c1=O)SCC2,–,–,·,·
O=C(Cn1c(-c2cccs2)cc2ccccc21)NCc1ccccc1Br,31.6µM,·,·,·
CCCc1nc2sc3ccccc3c(=O)c2c(=O)n1Cc1ccco1,–,–,14.1µM,–
CCC(C)(C)NC(=O)C1CCN(c2nc(C)cc(C)n2)CC1,14µM,–,–,–
COCCNC(=O)C(=O)N/N=C(\C)CC(=O)Nc1ccc(Cl)cc1Cl,28.2µM,–,–,–
COCCn1nnnc1CN(Cc1ccco1)Cc1cc2cc3c(cc2[nH]c1=O)OCO3,28µM,–,–,–
Cc1nc2sccn2c(=O)c1S(=O)(=O)Nc1cccc(Cl)c1C,–,–,7.1µM,·
CCOC(=O)C1=C(c2ccccc2)N=c2s/c(=C\c3ccc(O)cc3)c(=O)n2C1c1cccs1 (stereo not drawn),–,–,–,10µM
Cc1nn(-c2ccccn2)c2c1C(c1ccsc1)C1=C(CCCC1=O)N2 (stereo not drawn),25.1µM,–,–,–
Cc1ccc(CNc2nc3cc(-c4ccccc4)sc3c(=O)n2C)c(C)c1,28µM,–,·,·
CN(Cc1ccccc1)C(=O)COC(=O)c1cc(-c2ccc(Cl)s2)nc2ccccc12,11.2µM,–,–,?
CC1CN(C(=O)CCC(=O)NCc2ccccn2)c2ccccc2O1 (stereo not drawn),–,–,–,·
Cc1cc(C)n(C(=O)c2ccccc2[N+](=O)[O-])n1,35µM,–,–,–
Cc1ccc(C(=O)c2cnc3ccccc3c2-c2ccccc2)cc1,–,–,–,?
COc1ccccc1N(Cc1cc2cccc(C)c2[nH]c1=O)C(=O)c1cccc(Cl)c1,25µM,·,·,·
Cc1ccc(S(=O)(=O)CCC(=O)OCC(=O)Nc2cc(C)on2)cc1,–,–,–,–
O=C(Nc1ccc2nc(-c3ccco3)c(-c3ccco3)nc2c1)N1CCCCCC1,–,–,–,10µM
SMILES,ClpP mod,IL-2 act,PKM2 activator,NPSR antag
COc1ccc(NS(=O)(=O)c2ccc(NC(=O)c3ccc(N(C)S(C)(=O)=O)cc3)cc2)c(OC)c1,25µM,–,–,–
O=C(CC1c2ccccc2Oc2ccccc21)N1CCN(c2ccccn2)CC1,–,–,–,–
Cc1ccc(-c2csc3nc(C)n(-n4c(C)ccc4C)c(=O)c23)o1,–,–,14µM,–
COc1ccc(N=Cc2sc(O)c3ccccc23)cc1,–,?,–,13µM
CCOC(=O)c1sc(N/N=C/c2ccccc2)nc1C,·,–,–,–
CCNC(=O)Cn1c(-c2cccs2)cc2ccccc21,28.2µM,·,·,·
Cc1sc2ncnc(-n3cnc4ccccc43)c2c1C,28µM,–,–,–
CC(=O)N1c2ccc(S(=O)(=O)NCCC(=O)NC3CCCC(C)C3C)cc2CC1C (stereo not drawn),–,–,·,·
O=C(NCc1ccccc1Cl)c1ccc(NC(=O)N2CCSc3ncccc32)cc1,28µM,·,·,·
O=c1[nH]c2ccccc2c(=O)c2ccccc12,–,–,·,·
C=CCOC(=O)C1=C(C)Nc2nnnn2C1c1cccc(OC)c1OC (stereo not drawn),–,–,–,–
CC(C)Oc1cccc(C(=O)Nc2ccc(NC(=O)c3ccco3)cc2)c1,–,–,–,–
Cc1cc(N2CCCCC2)n2nc(C)c(-c3ccccc3)c2n1,–,–,–,–
CCOC(=O)C1=C(c2ccccc2)N=c2sc(=Cc3cc(OC)c(OC)c(OC)c3)c(=O)n2C1c1cccs1 (stereo not drawn),–,–,·,·
COc1cccc(CNc2nc3cc(-c4cccc(Cl)c4)sc3c(=O)n2C)c1,20µM,–,·,·
C=CCn1c(SCC(=O)N(CCO)CCO)nc2sc3c(c2c1=O)CCC3,–,–,–[11.5 µM],·
Cc1ccccc1-c1nc(C#N)c(N2CCC(C)CC2)o1,–,–,·,·
CC(C)NC(=S)N/N=C/c1ccc(C(C)(C)C)cc1,–,–,–,–
COCCNC(=O)CSc1ccccc1C(=O)NCC1CCCCC1,·,–,–,–
CCOc1ccc(CC(=O)Nc2cc(=O)n(C)c(=O)n2C)cc1,–,–,?,–
O=c1[nH]c2c(s1)C(c1ccc(O)cc1)C1C3CCC(C3)C1S2 (stereo not drawn),–,–,–,10µM
O=C(Nc1ccc(F)cc1)Nc1ccc2ccccc2n1,–,–,·,·
CCOc1ccc(C(=O)Nc2cccc(-c3nc4cc(Cl)cc(Cl)c4o3)c2)cc1,–,·,·,·
CC(=O)N1c2ccccc2C(=O)OC1c1cccnc1 (stereo not drawn),28.2µM,–,–,–
CC(=O)c1sc(N/N=C\c2ccccc2O)nc1C,·,–,–,1.6µM
SMILES,ClpP mod,IL-2 act,PKM2 activator,NPSR antag
COC(=O)c1ccc2c(=O)n(CCCCCC(=O)O)c(=O)[nH]c2c1,28.2µM,–,–,–
CCCn1c(SCC(=O)Nc2ccccc2CC)nnc1C(C)C,–,–,–,–
O=S(=O)(Nc1ccc(NS(=O)(=O)c2ccccc2)c2ccccc12)c1ccccc1,–,–,·,·
Nc1c2c(nc3ccn(-c4ccccc4)c(=O)c13)CCCCC2,28.2µM,–,–,–
CCOC(=O)c1[nH]c2ccc(OC)cc2c1NC(C)=O,25.1µM,–,–,–
O=C(CCC(=O)Nc1ccccc1Cl)N/N=C/c1ccccc1,–,–,–,–
COc1ccc(NC(=O)CCc2nnc3ccc(N4CCC(C)CC4)nn23)cc1OC,–,–,·,·
CC(C)c1ccc(N(CC(=O)NC(C)(C)C)C(=O)CCC(=O)Nc2nccs2)cc1,–,–,–,·
Cc1nc2ccc(S(=O)(=O)Nc3ccccc3C)cc2s1,–,–,16µM,–
CCCn1c(-c2ccc(OC)cc2)nc2nc3ccccc3nc21,28.2µM,–,–,–
COc1ccc(N2C(=O)CC(Sc3ccccc3C(=O)O)C2=O)c([N+](=O)[O-])c1 (stereo not drawn),–,–,20µM,–
O=C(c1nc2nc(-c3ccccc3)cc(C(F)(F)F)n2n1)N1CCOCC1,28.2µM,–,–,–
O=c1c(-c2nnc(SCc3ccc(Cl)cc3Cl)o2)cccn1Cc1ccccc1,3.2µM,–,–,?
CS(=O)(=O)c1ccc(C2=C(c3ccccc3)C(=O)OC2)cc1,–,–,·,·
